# Bioassay records deposited in PubChem by Broad Institute.
# A selection follows.
# aSyn UTR act – Activators via SNCA 5'UTR binding, MLPCN | AID 1814 | actives 7.1% (n = 300,000) | alpha-synuclein 5'UTR reporter, activators screen | activity score, % (tested at 7.5 µM), hits read low; in the data active means activity score below about -60%
# Active calls of the source: *.
SMILES,aSyn UTR act
CN(c1ccc(O)cc1)c1nc(-c2cccs2)cs1,-238*
Cc1nnsc1S(=O)c1ccc(F)cc1 (stereo unspecified),-68*
O=C(N[C@H]1CC1c1ccccc1)c1ccc([N+](=O)[O-])cc1 (stereo partly specified),-107*
O=C(c1cc(-c2ccc(Br)cc2)on1)N1CCCC1,-109*
CC(C)SCCCCOc1ccc2ccccc2c1,-112*
O=C(O)c1ccccc1N/N=C\c1ccnc2ccccc12,76
O=C(CSc1ncnc2nc[nH]c12)c1ccccc1,-87*
Cn1ccsc1=NC(=O)c1ccc(S(=O)(=O)C(F)F)cc1,-96*
CCS(=O)(=O)N1Cc2ccccc2CC1C(=O)Nc1cccc(OC)c1 (stereo unspecified),-87*
COc1ccc(O)c(/C=N/NC(=O)c2ccc(OCc3cccc(Br)c3)cc2)c1,82
CSc1ccc(-c2nc(CN(C)C3CCOC3)c(C)o2)cc1 (stereo unspecified),-81*
CC(C)c1ccc2c(c1)C(N1CCNCC1)Cc1ccc(F)cc1S2 (stereo unspecified),75
Clc1ccc(Cn2ccc(C3CC3)n2)cc1,-95*
Cc1cc(NC(=O)CCCS(=O)(=O)c2nc(-c3cccs3)cc(C(F)(F)F)n2)no1,-92*
Cc1cccnc1NC(=O)Nc1ccccc1,-141*
Cc1ccc(CSc2nnc(SCC(=O)N/N=C/c3c(C)nn(-c4ccccc4)c3C)s2)cc1,-115*
COc1cc(NC(=O)c2ccccc2Cl)ccc1NC(=O)c1cccs1,-143*
Cn1c(SCc2ccc(F)cc2)nnc1-c1ccccn1,-168*
Cc1ccc(C(=O)C[n+]2ccc(Cc3ccccc3)cc2)cc1,61
CCN(CC)CCCNc1nc2cc(OC)c(OC)cc2c2nc(-c3cccnc3)nn12,-79*
Cc1cccnc1Nc1nc(-c2ccc(O)cc2O)cs1,-188*
CCOC(=O)c1sc(NNC(=O)c2ccc(F)cc2)nc1C,-76*
CCCCC(=O)N/N=C(C)/C=C/c1ccccc1F,-76*
Nc1c(-c2cccc(Cl)c2)cnc2c(-c3ccccc3)cnn12,-243*
COc1ccc2cc(C(=O)N3CCc4ccccc43)[nH]c2c1,-122*
SMILES,aSyn UTR act
CCOC(=O)c1ccc(N/C=C\C(=O)c2cccc(OC)c2)cc1,-131*
O=C(Nc1cccc(O)c1)c1ccc(Br)c(S(=O)(=O)N2CCCCC2)c1,-70*
COc1cccc(C(=O)Nc2ccc(F)cc2F)c1,-114*
Fc1cccc(/C=N/Nc2ccccn2)c1,-277*
N#Cc1c(NC(=O)c2ccncc2)sc2c1CCC2,-66*
CC(NC(=O)COC(=O)c1ccc2c(c1)S(=O)(=O)N=C1CCCCCN12)C12CC3CC(CC(C3)C1)C2 (stereo unspecified),68
CC(C)c1c(O)cc(-c2ccncc2)n(-c2ccc(Cl)cc2)c1=O,37
COc1ccc(CCC(=O)Nc2sccc2C#N)cc1,-156*
Cc1ccc2nc(-c3ccc(N4C(=O)CC(N5CCN(CCO)CC5)C4=O)cc3)sc2c1 (stereo unspecified),-87*
COc1ccc(NC(=O)c2cccn(CC=C(C)C)c2=O)cc1,-79*
COc1ccccc1CCNC(=O)c1nc(-c2cccs2)no1,-93*
Oc1ccc(CN2CCc3ccccc3C2)c2cccnc12,103
COc1ccccc1C(=O)NNC(=O)c1cccc(Br)c1,-115*
CS(=O)(=O)N1CCc2cc(C(=O)Nc3ccc(Br)cc3)ccc21,-77*
COc1ccc2nc(C)cc(Nc3ccc(N4CCN(C)CC4)cc3)c2c1,-87*
Cn1cc(CCNC(=O)c2ccc3nc(Cc4ccccc4F)oc3c2)cn1,-116*
CN(C(=O)/C=C/c1ccc2c(c1)OCO2)c1ccccc1,-89*
O=C(/C=C/c1ccc(F)cc1)NCc1ccco1,-75*
Cc1ccc(-c2cc3nc(-c4ccccc4)cc(N)n3n2)cc1,-236*
N/C(=N\OC(=O)c1cc(Cl)ccc1Cl)c1ccccn1,-122*
CC1Cc2cc(/C(O)=C3/C(=O)C(=O)N(CC4CCCO4)C3c3ccco3)ccc2O1 (stereo unspecified),-62*
CCn1cc(C(=O)Nc2ccc(Cl)cc2Cl)cn1,-72*
Cc1nn(Cc2ccccc2Cl)c2sc(C(=O)NCCCn3ccnc3)cc12,-105*
COc1ccccc1C(CCNCc1ccc(N(C)C)cc1)c1ccc(OC(C)C)cc1 (stereo unspecified),135
NC(=O)COC(=O)c1ccccc1Nc1ccc(SC(F)F)cc1,-82*
SMILES,aSyn UTR act
Cc1c(Cl)cccc1N/C(SCC(=O)N1CCCCCC1)=C(/C#N)c1nc2ccccc2s1,-66*
CCOc1ccc(NC(=O)COc2ccccc2)c([N+](=O)[O-])c1,-218*
O=C(NNC(=O)c1cc2ccccc2oc1=O)c1ccccc1,-108*
CCOC(=O)c1ccc2nc3c(cc2c1)CCS3,-148*
CC1CCC(NC(=O)c2ccc3snnc3c2)CC1 (stereo unspecified),-86*
COc1ccc(C2=NN(C(N)=S)C(c3ccco3)C2)cc1 (stereo unspecified),-87*
O=C(Cn1cnc2ccccc2c1=O)c1ccc(Br)cc1,-153*
COCCNC(=O)Cc1c(C)c2c(cc(C)c3c(C(C)(C)C)coc32)oc1=O,-116*
CCOc1ccc(C2=Nn3c(nnc3-c3ccc(OC)cc3)SC2)cc1,84
O=C(CSc1nc(-c2ccccc2)ns1)N1CCOCC1,-110*
C/C(=N\Nc1ccccn1)c1ccc(C(C)C)cc1,-132*
Cc1cc(C)cc(NC(=O)/C=C/c2ccc([N+](=O)[O-])s2)c1,-244*
CC(C)(C)c1ccc(/C=C2\Oc3cc(O)ccc3C2=O)cc1,-69*
Cc1cccc(-n2ncc3c(NCc4ccco4)ncnc32)c1,-549*
O=C(c1nn2c(C(F)(F)F)cc(-c3cccs3)nc2c1Br)N1CCCc2ccccc21,82
COc1ccccc1CN1CC(C(=O)NCc2c(F)ccc(C)c2F)CCC1=O (stereo unspecified),-72*
Cc1ccc(NC(=O)CCNC(=O)c2ccc(Cl)cc2)nc1,-80*
Cc1cc(NCCCn2ccnc2)n2ncc(-c3ccc(Cl)cc3)c2n1,60
CN1C(c2ccc(F)cc2)=CS/C1=C(/C#N)c1nnc(N2CCOCC2)n1-c1ccccc1,-74*
CCN(c1ccccc1)S(=O)(=O)c1ccc(C(=O)Nc2nnc(C3CC3)o2)cc1,71
O=C(CSc1nnc(C2CCCCC2)o1)Nc1ccccc1Cl,-138*
O=c1oc(Nc2cccc(F)c2)nc2ccccc12,-64*
COc1ccccc1-c1nnc(SCc2nc3ccccc3s2)n1C,-109*
COc1ccc(NC(=O)Cn2nnc(-c3ccccc3NC(=O)c3ccco3)n2)cc1,-117*
O=C(Nc1ccccc1)OC1CC2CC1C1CCCC21 (stereo unspecified),-141*
SMILES,aSyn UTR act
CCOc1ccc2nc(NC(=O)CSc3ccccc3)sc2c1,-69*
Cc1ccc(O)c(N=Nc2ccc(S(=O)(=O)N3CCCC3)cc2)c1,-70*
O=c1[nH]c2ccccc2nc1/C=C/c1ccc(F)cc1,-139*
O=C(Nc1nnc(CCc2ccccc2)s1)c1ccccc1,-91*
COc1cnc(-c2ccccn2)nc1N(C)c1ccccc1,89
Cc1csc(NC(=O)CSc2nnc(-c3ccoc3C)o2)n1,-111*
Oc1ccc(/C=N/Nc2nccnc2Cl)c(O)c1,88
